The results in this text go back to PubChem BioAssay (EPA / NIEHS).

Results filed as inconclusive are left out. Activity calls are given as the source filed them. Rule for the calls: active = hit-call score of the fitted dose curve at least 0.9, where 1 is the maximum; inconclusive = response in the unintended direction; inactive = score below 0.9.

For assay [1], the target named is human Esterase Plasma (ES), BCHE (gene 590) (UniProt P06276). As to the kind of experiment: NVS_ENZ_hES: NovaScreen (NVS) Enzymatic Assay for human Esterase Plasma (ES) (AID 2283157). The gist of the method:
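Primary single-concentration screen at 25 uM in duplicate, then concentration-response to a 50 uM top dose. Human plasma esterase activity detected colorimetrically after 0.25 h incubation, with DMSO as baseline.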

For assay [2], the target named is Glycogen synthase kinase-3 beta (Homo sapiens) (UniProt P49841). As to the kind of experiment: NVS_ENZ_hGSK3b: NovaScreen (NVS) Enzymatic Assay for human Glycogen Synthase Kinase-3 beta (GSK3b) (AID 2283165). The gist of the method: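 Recombinant enzyme with specific fluorescent substrate, 1 h, product separated by electrophoretic mobility shift. Primary duplicate screen at 25 uM; actives (e.g. 30% inhibition) followed in singleton concentration-response to 50 uM. Signal loss fitted versus DMSO.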

For assay [3], the target named is Mitogen-activated protein kinase 3 (Homo sapiens) (UniProt P27361). As to the kind of experiment: NVS_ENZ_hMAPK3: NovaScreen (NVS) Enzymatic Assay for human Mitogen-Activated Protein Kinase 3 (MAPK 3) (AID 2283177). In outline: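 Chemicals were first tested in duplicate at 25 uM, with hits re-run as concentration series (max 50 uM). Recombinant enzyme activity, measured 1 h post-dose in a cell-free format, was read by fluorescence/mobility shift relative to DMSO.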

The target of assay [4] is human Fibroblast Growth Factor Receptor 1 (FGFR1), FGFR1 (gene 2260) (UniProt P11362). Briefly: NVS_ENZ_hFGFR1: NovaScreen (NVS) Enzymatic Assay for human Fibroblast Growth Factor Receptor 1 (FGFR1) (AID 2283159). The gist of the method:
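Cell-free recombinant kinase with fluorescent substrate, product separated by electrophoretic mobility shift; read 1 hour after dosing, loss of signal relative to DMSO. Initial screen in duplicate at 25 uM, actives followed in concentration series.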

For assay [5], the target named is human IkappaB Kinase alpha (IKKa), CHUK (gene 1147) (UniProt O15111). As to the kind of experiment: NVS_ENZ_hIKKa: NovaScreen (NVS) Enzymatic Assay for human IkappaB Kinase alpha (IKKa) (AID 2283167). The gist of the method:
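Compounds first run in duplicate at 25 uM, those meeting threshold (e.g. 30% inhibition) retested to maximum 50 uM. Enzyme activity of recombinant IKKa measured by fluorescence with electrophoretic mobility shift separation, 1 hour post-dosing, DMSO baseline.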

Assay [6] addresses human LYN Proto-Oncogene, Src family Tyrosine Kinase (LynA), LYN (gene 4067) (UniProt P07948). As to the kind of experiment: NVS_ENZ_hLynA: NovaScreen (NVS) Enzymatic Assay for human LYN Proto-Oncogene, Src family Tyrosine Kinase (LynA) (AID 2283173). In outline:
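Recombinant kinase with fluorescent substrate; product separated from substrate by electrophoretic mobility shift and read 1 h after dosing. Duplicate screen at 25 uM, then concentration-response up to 50 uM; activity scored as signal loss against DMSO.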

In assay [7] the target is human Dual Specificity Protein Phosphatase 3 (DUSP3), DUSP3 (gene 1845) (UniProt P51452). As to the kind of experiment: NVS_ENZ_hDUSP3: NovaScreen (NVS) Enzymatic Assay for human Dual Specificity Protein Phosphatase 3 (DUSP3) (AID 2283152).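 Note: phosphatase activity of recombinant human DUSP3 on a fluorogenic substrate without cells.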 In outline:
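Cell-free fluorescence-intensity enzyme activity assay with recombinant protein and substrate; loss of signal fitted relative to DMSO baseline. Primary screen in duplicate at 25 uM, actives then run in concentration series; measured 0 h after dosing.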

Assay [8] deals with human Casein Kinase 1-delta (CK1D), CSNK1D (gene 1453) (UniProt P48730). Briefly: NVS_ENZ_hCK1D: NovaScreen (NVS) Enzymatic Assay for human Casein Kinase 1-delta (CK1D) (AID 2283148). The gist of the method: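 Recombinant human CK1-delta, cell-free; fluorescent substrate with electrophoretic mobility-shift separation of product, read 1 h after dosing. Single 25 uM duplicate screen, then concentration-response up to 50 uM; loss of signal vs DMSO.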

Assay [9] has as its target human Ephrin type-A Receptor 1 (EphA1), EPHA1 (gene 2041) (UniProt P21709). Briefly: NVS_ENZ_hEphA1: NovaScreen (NVS) Enzymatic Assay for human Ephrin type-A Receptor 1 (EphA1) (AID 2283158).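 Note: activity is signal loss versus DMSO meaning EphA1 kinase inhibition.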 The gist of the method:
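Biochemical kinase assay run cell-free; 1 h incubation; readout is fluorescence with mobility-shift separation of product. Concentration-response up to 50 uM for actives from a 25 uM screen.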

The target in assay [10] is human Elastase, ELANE (gene 1991) (UniProt P08246). As to the kind of experiment: NVS_ENZ_hElastase: NovaScreen (NVS) Enzymatic Assay for human Elastase (AID 2283153). In outline: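 Concentration-response to 50 uM max, run singly for chemicals passing a threshold (e.g., 30% inhibition) in a duplicate 25 uM single-point screen. Neutrophil-derived human elastase, absorbance read-out of enzyme activity at 1.5 h; DMSO baseline.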

The target of assay [11] is human Colony Stimulating Factor 1 Receptor (CSF1R), CSF1R (gene 1436) (UniProt P07333). Briefly: NVS_ENZ_hCSF1R: NovaScreen (NVS) Enzymatic Assay for human Colony Stimulating Factor 1 Receptor (CSF1R) (AID 2283150). In outline: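 Compounds screened in duplicate at 25 uM, then concentration-response (top 50 uM) for those passing threshold such as 30% inhibition; recombinant CSF1R activity measured 1 h post-dosing via fluorescent substrate/product mobility-shift separation, loss of signal versus DMSO.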

Assay [12] has as its target human Epidermal Growth Factor Receptor (EGFR), EGFR (gene 1956) (UniProt P00533). Briefly: NVS_ENZ_hEGFR: NovaScreen (NVS) Enzymatic Assay for human Epidermal Growth Factor Receptor (EGFR) (AID 2283151). In outline:
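Cell-free kinase assay, fluorescence plus electrophoretic mobility shift separating substrate and product, read 1 hour after dosing; loss of signal vs DMSO. Duplicate screen at 25 uM, then concentration-response to 50 uM.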

Assay [13] addresses human c-Jun N-terminal Kinases (JNK2), MAPK9 (gene 5601) (UniProt P45984). Briefly: NVS_ENZ_hJNK2: NovaScreen (NVS) Enzymatic Assay for human c-Jun N-terminal Kinases (JNK2) (AID 2283171). The gist of the method:
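Chemicals first tested in duplicate at 25 uM, then in singleton concentration series up to 50 uM, against extracted JNK2 enzyme. Activity loss read by fluorescence with mobility-shift separation 1 h post-dose; DMSO baseline.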

Assay [14] concerns the target human Mitogen-Activated Protein Kinase 1 (MAPK 1), MAPK1 (gene 5594) (UniProt P28482). Briefly: NVS_ENZ_hMAPK1: NovaScreen (NVS) Enzymatic Assay for human Mitogen-Activated Protein Kinase 1 (MAPK 1) (AID 2283175). In outline:
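Cell-free recombinant human MAPK1 enzymatic assay, fluorescence/electrophoretic mobility shift read at 1 h; loss of signal vs DMSO. Primary screen in duplicate at 25 uM; actives (e.g. ≥30% inhibition) run as concentration-response up to 50 uM.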

Chain of human Fibroblast Growth Factor Receptor 1 (FGFR1), FGFR1 (gene 2260) (P11362 whole entry, looked up): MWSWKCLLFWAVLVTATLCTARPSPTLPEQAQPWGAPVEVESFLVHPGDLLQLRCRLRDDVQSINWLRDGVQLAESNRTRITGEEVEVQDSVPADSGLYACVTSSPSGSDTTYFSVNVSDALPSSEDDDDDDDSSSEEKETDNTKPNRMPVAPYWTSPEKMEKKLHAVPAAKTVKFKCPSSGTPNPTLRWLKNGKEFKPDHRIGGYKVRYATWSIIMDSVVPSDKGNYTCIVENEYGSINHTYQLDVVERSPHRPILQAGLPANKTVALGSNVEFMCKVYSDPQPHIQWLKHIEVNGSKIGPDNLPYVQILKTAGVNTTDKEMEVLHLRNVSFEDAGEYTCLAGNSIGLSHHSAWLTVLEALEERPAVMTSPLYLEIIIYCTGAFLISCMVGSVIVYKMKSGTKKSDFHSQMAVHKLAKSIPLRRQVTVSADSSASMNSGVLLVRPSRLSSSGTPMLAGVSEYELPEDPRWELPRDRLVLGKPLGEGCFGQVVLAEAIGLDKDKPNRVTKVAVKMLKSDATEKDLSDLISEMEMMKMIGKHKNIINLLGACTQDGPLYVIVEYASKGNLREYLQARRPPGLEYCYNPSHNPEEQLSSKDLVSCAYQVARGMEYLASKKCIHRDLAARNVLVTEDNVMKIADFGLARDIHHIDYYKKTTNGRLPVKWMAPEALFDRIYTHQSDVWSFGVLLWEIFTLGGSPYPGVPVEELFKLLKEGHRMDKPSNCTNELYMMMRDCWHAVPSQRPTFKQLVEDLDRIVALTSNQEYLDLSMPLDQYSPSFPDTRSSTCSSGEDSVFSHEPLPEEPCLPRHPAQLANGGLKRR
Chain of human Dual Specificity Protein Phosphatase 3 (DUSP3), DUSP3 (gene 1845) (P51452 whole entry, looked up): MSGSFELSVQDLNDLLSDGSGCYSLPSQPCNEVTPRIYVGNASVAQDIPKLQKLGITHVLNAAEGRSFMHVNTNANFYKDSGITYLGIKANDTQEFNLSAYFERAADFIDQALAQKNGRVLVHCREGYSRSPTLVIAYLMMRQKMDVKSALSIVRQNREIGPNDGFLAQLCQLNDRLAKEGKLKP
Chain of human Ephrin type-A Receptor 1 (EphA1), EPHA1 (gene 2041) (P21709 whole entry, looked up): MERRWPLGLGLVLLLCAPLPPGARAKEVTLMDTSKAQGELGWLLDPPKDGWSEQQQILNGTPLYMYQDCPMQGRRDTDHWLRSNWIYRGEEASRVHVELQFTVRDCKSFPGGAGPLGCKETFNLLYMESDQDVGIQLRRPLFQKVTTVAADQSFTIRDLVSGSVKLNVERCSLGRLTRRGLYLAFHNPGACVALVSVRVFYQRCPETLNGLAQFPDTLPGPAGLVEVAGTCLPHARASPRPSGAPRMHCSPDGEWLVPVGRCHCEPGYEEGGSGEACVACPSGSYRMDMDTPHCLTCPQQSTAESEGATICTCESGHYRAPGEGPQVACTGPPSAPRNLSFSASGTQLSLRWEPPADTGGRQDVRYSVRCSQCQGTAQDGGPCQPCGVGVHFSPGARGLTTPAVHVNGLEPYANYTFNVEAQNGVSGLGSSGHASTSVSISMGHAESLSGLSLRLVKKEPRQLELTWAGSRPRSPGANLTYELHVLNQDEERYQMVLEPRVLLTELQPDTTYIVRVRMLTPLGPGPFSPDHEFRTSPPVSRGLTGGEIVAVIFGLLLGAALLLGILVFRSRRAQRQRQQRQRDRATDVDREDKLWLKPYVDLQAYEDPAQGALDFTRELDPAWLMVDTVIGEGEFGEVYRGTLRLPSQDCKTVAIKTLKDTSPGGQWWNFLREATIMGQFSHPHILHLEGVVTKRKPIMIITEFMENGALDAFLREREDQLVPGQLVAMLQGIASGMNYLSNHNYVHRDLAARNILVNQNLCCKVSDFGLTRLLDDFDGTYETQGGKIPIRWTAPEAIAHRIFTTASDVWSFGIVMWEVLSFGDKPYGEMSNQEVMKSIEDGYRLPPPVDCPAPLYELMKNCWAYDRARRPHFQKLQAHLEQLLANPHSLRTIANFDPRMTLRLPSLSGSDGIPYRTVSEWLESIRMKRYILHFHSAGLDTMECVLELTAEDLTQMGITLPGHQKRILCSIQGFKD
Chain of human Casein Kinase 1-delta (CK1D), CSNK1D (gene 1453) (P48730 whole entry, looked up): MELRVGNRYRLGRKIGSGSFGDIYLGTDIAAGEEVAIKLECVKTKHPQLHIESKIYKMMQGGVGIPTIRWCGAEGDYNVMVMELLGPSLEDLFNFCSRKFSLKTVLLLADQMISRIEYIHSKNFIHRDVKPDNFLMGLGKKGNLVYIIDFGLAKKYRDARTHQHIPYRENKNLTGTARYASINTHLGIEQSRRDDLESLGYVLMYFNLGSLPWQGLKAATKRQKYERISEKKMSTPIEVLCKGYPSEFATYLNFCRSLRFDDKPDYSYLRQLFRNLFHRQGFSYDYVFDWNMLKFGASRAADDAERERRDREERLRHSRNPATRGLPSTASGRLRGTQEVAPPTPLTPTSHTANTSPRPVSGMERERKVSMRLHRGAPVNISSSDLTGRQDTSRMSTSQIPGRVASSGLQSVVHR
Chain of Glycogen synthase kinase-3 beta (Homo sapiens) (P49841 whole entry, looked up): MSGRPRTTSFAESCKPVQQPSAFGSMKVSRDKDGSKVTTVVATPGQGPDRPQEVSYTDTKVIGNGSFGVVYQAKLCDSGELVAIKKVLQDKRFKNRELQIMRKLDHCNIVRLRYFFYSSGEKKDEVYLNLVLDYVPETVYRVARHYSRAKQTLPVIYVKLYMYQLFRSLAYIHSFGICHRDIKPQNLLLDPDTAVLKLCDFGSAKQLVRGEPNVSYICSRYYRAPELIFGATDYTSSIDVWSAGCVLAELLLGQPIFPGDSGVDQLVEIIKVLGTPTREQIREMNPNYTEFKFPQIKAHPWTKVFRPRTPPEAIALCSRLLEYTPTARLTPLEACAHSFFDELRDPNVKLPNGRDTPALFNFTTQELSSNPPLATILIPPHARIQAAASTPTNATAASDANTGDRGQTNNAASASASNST
Chain of human IkappaB Kinase alpha (IKKa), CHUK (gene 1147) (O15111 whole entry, looked up): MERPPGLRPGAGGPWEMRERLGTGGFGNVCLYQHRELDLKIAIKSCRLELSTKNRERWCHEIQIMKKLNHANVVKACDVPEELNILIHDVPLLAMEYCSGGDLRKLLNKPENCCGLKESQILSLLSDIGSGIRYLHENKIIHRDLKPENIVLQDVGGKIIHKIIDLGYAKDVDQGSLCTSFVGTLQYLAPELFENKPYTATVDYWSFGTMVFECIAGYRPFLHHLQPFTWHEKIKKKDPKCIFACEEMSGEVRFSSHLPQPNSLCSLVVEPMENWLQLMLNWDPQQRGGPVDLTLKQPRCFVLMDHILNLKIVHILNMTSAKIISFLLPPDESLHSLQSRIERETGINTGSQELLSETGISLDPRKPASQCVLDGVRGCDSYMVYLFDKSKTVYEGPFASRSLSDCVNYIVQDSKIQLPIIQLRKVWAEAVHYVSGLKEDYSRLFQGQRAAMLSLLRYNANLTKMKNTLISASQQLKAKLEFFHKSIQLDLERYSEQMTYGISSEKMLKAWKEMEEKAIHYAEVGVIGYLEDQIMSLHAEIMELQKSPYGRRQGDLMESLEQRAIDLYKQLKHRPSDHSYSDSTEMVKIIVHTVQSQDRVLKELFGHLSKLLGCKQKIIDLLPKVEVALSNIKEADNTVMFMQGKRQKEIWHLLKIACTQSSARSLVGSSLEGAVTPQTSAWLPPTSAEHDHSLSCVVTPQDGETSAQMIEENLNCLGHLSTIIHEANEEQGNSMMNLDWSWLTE
Chain of human c-Jun N-terminal Kinases (JNK2), MAPK9 (gene 5601) (P45984 whole entry, looked up): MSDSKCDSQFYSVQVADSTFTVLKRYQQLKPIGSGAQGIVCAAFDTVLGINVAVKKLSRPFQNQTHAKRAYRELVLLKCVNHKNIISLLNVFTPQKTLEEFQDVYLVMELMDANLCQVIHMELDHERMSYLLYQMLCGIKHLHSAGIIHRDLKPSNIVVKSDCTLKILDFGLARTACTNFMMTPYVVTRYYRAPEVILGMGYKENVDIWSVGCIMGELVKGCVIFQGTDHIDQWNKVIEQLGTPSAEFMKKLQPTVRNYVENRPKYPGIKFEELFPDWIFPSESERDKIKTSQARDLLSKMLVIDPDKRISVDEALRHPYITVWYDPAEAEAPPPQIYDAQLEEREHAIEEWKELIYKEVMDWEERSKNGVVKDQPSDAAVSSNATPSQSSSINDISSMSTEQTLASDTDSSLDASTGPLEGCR
Chain of human Esterase Plasma (ES), BCHE (gene 590) (P06276 whole entry, looked up): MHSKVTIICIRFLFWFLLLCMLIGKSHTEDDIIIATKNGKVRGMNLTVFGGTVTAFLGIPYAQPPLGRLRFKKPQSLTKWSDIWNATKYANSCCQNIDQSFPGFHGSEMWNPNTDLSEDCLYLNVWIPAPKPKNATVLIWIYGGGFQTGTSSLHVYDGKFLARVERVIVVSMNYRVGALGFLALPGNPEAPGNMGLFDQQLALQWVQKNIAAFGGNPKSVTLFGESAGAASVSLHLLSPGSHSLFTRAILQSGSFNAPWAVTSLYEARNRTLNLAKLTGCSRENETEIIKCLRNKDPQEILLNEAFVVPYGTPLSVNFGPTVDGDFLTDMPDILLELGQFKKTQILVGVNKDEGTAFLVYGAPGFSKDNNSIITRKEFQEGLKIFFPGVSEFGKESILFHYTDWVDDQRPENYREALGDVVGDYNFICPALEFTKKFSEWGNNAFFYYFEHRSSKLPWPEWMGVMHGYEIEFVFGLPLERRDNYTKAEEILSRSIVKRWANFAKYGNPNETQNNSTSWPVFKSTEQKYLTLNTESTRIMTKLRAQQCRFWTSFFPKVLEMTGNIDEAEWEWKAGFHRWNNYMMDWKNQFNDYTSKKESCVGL
Chain of human Elastase, ELANE (gene 1991) (P08246 whole entry, looked up): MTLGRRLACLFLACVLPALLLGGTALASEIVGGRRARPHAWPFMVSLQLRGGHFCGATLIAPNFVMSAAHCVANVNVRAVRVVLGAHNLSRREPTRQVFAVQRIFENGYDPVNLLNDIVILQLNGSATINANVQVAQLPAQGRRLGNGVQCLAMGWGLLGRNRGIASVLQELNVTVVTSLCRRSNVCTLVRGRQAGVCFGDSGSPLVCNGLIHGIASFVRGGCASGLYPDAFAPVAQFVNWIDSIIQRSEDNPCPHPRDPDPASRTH

Take `Nc1ccc2ccccc2c1`: in [1], the AC50 was 13.7 µM (active). For the same molecule, in [2], the result was inactive.

For `Nc1cc2c3c(c1)C(c1ccccc1)=N[C@@H](NC(=O)c1cccnc1)C(=O)N3CC2`, the call in assay [3] was inactive.

Regarding `ClC(Cl)(Cl)c1ccccc1`, the outcome in assay [4] was inactive.

`Cc1cccc(N)c1`: the molecule was classed as inactive in assay [5] and in assay [6].

Regarding `CCOP(=S)(S)OCC`, the half-maximal activity concentration (AC50) in assay [7] was 19.9 µM (active).

Turning to `O=[N+]([O-])c1ccccc1`, the molecule was classed as inactive in [8] and in [4].

Take `CC(C)Nc1ccc(Nc2ccccc2)cc1`: the half-maximal activity concentration (AC50) in assay [7] is 2.71 µM (active). Moreover, the call in assay [9] was inactive.

For `c1ccc2c(c1)Nc1ccccc1S2`, the result in assay [10] was inactive.

As for `CSC(C)(C)C=NO`, the call in assay [11] and in assay [4] was inactive.

Turning to `CC(Cl)(Cl)C(=O)O`, the call in assay [9] was inactive.

Regarding `Cc1ccc(O)cc1C`, the outcome in assay [8], in assay [12], in assay [2], in assay [13] and in assay [14] was inactive.
